From PMC5540273 (PLoS ONE, 2017)

Key:
Conditions in all cases: concentration: 1 μM, replicates: in singlicate; n = 1
EPHA3 = system: EPHA3
EPHA4 = system: EPHA4
EPHA5 = system: EPHA5
EPHA6 = system: EPHA6
EPHA7 = system: EPHA7
EPHA8 = system: EPHA8
EPHB1 = system: EPHB1
EPHB2 = system: EPHB2
EPHB3 = system: EPHB3
EPHB4 = system: EPHB4
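Further: KINOMEscan kinase panel screen.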

Row | Structure (SMILES) | %Inh (EPHA3) [%] | %Inh (EPHA4) [%] | %Inh (EPHA5) [%] | %Inh (EPHA6) [%] | %Inh (EPHA7) [%] | %Inh (EPHA8) [%] | %Inh (EPHB1) [%] | %Inh (EPHB2) [%] | %Inh (EPHB3) [%] | %Inh (EPHB4) [%]
1 | CN1c2ccc(NCc3ccc(F)cc3)cc2-c2c(cnn2C)S1(=O)=O | 0 | 0 | 0 | 0 | 0 | 0 | 0 | 0 | 6 | 0
2 | CN(C(=O)c1ccc(-c2cc(-c3c[nH]nc3-c3ccccn3)ccn2)cc1)C1CCOCC1 [GW810083] | 27 | 0 | 4 | 0 | 0 | 0 | 0 | 0 | 0 | 0
3 | O=c1cc(N2CCOCC2)nc2n(Cc3cccc(F)c3)ccn12 [GSK2297430] | 0 | 10 | 0 | 10 | 4 | 13 | 0 | 0 | 14 | 17
4 | [2H]C([2H])(c1cccc(C(F)(F)F)c1C)n1ccn2c(=O)nc(N3CCOCC3)cc12 [GSK2336394] | 0 | 1 | 0 | 0 | 11 | 19 | 20 | 0 | 7 | 8
5 | NS(=O)(=O)c1cccc(-c2ccc3nccc(-c4cccc(S(N)(=O)=O)c4)c3c2)c1 [GW867253] | 11 | 0 | 2 | 0 | 0 | 4 | 0 | 0 | 0 | 0
6 | N#Cc1c(N2CCOCC2)sc(-c2ccn[nH]2)c1-c1ccc(Cl)cc1 | 11 | 0 | 16 | 27 | 5 | 7 | 14 | 0 | 15 | 12
7 | COC(=O)Nc1nc2cc(Oc3ccc(NC(=O)Nc4cc(F)ccc4F)cc3)ccc2[nH]1.Cl [GW701424] | 8 | 37 | 1 | 75 | 16 | 75 | 37 | 68 | 1 | 53
8 | COc1ccc(S(=O)(=O)NC2CCN(c3cc(C)nc(Nc4cccc(C#N)c4)n3)CC2)cc1.O=C(O)C(F)(F)F [GSK1653539] | 7 | 11 | 0 | 0 | 0 | 0 | 7 | 0 | 13 | 16
9 | CC(C)Oc1ccc2c(-c3ccnc(Nc4ccc(N5CCN(C)CC5)cc4)n3)cnn2n1 [GW696155] | 33 | 1 | 0 | 11 | 7 | 9 | 9 | 0 | 13 | 26
10 | Cc1c(Cn2c(C)nn3c(=O)cc(N4CCOC(C)C4)nc23)cccc1C(F)(F)F (stereo not shown) [GSK2344444] | 0 | 3 | 0 | 0 | 3 | 0 | 10 | 46 | 0 | 0
11 | N#Cc1ccc(-c2cc(-c3c[nH]nc3-c3ccccn3)ccn2)cc1 [GW693028] | 18 | 2 | 0 | 0 | 44 | 39 | 7 | 8 | 5 | 11
12 | Cn1cc(-c2ccc3c(c2)CCN3C(=O)Cc2ccccc2Cl)c2c(N)ncnc21 [GSK2608885] | 34 | 62 | 0 | 58 | 92 | 93.5 | 43 | 64 | 0 | 15
13 | COc1ccc(COc2cc(-n3cnc4ccccc43)sc2C(N)=O)cc1 [GSK1024304] | 11 | 0 | 0 | 0 | 6 | 19 | 12 | 9 | 0 | 11
14 | O=C(NCCCN1CCOCC1)c1cccc(Nc2nccc(Nc3ccc(Oc4ccccc4)cc3)n2)c1 [GW663929] | 25 | 3 | 0 | 3 | 0 | 0 | 1 | 0 | 2 | 14
15 | Cc1cccc(Cn2ccn3c(=O)cc(N4CCOCC4)nc23)c1 [GSK2297542] | 12 | 10 | 0 | 9 | 0 | 19 | 23 | 0 | 13 | 15
16 | NS(=O)(=O)CCc1cccc(Nc2nccc(-c3c(-c4cccc(NC(=O)c5c(F)cccc5F)c4)nn4ccccc34)n2)c1 [GSK336735] | 30 | 45 | 0 | 48 | 8 | 60 | 26 | 18 | 0 | 11
